WRN inhibitor = inhibitors of human WRN helicase; Q14191; WRN helicase unwinding, fluorescent forked duplex, kinetic; Potency, µM (titrated, usually from 114 µM), without a hit: at the top dose activity change, negative = inhibition, hits mostly inhibitors; 0.46% of 360,000 active; further: potency means the concentration at half of the fitted maximal effect; nearly all actives have a fitted effect of over 55% in size
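Fluorescence dequenching readout, ex 525 nm/em 598 nm, kinetic mode: forked duplex DNA (100 nM final) with adjacent fluorophore and quencher unwound by WRN (20 nM final) with 2 mM ATP. Compound preincubation 15 min, room temperature.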
RECQ1 helicase = blocks DNA unwinding by human RECQ1; 0.54% of 240,000 active; RECQ1 DNA unwinding, red fluorescence kinetic read; Potency, µM (series often up to 57.3 µM), inactives show at the highest dose activity, negative = inhibition, hits mostly inhibitors; P46063;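 further: potency means the concentration at half of the fitted maximal effect; plate controls were vehicle for no effect and no enzyme for full effect; nearly all actives have a fitted effect of over 30% in size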
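RECQ1T1 50 nM; forked duplex (20 bp + 30-nt ss tails) 200 nM, ATP 2 mM final; pH 8.0, 2 mM MgCl2, 2.5 ug/ml poly(dI-dC); 15 min compound preincubation; discontinuous kinetic read over 2 h at RT.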
APE1 inh = inhibitors of human APE1 endonuclease; recombinant APE1, TAMRA/BHQ-2 abasic DNA cleavage fluorescence; 0.35% of 350,000 active; Potency, µM (series often up to 65.8 µM), inactives show at the top dose activity change, negative = inhibition, usual class: inhibitors; AID 2517;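 further: potency means the concentration at half of the fitted maximal effect; plate controls were vehicle for no effect and reference inhibitor for full effect; nearly all actives have a fitted effect of over 55% in size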
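Endonuclease cleavage of a quenched abasic-site DNA duplex (50 nM) by APE1 (0.75 nM) was tracked by TAMRA dequenching. Compounds were preincubated with enzyme 15 min at room temperature; data normalized to buffer-only and DMSO wells plus NSC13755 control.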
PI5P4K alpha inh = PI5P4K alpha (human) kinase inhibition | P48426 | PI5P4Kalpha enzyme, ADP-Glo luminescence, 60 min; active compounds read low | max response, % | 1.2% of 330,000 active; active means max response of -50% or lower; inconclusive means between -30% and -50%; inactive means -30% or higher; further: value at the top dose of about 77 µM
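ADP-Glo luminescence end-point after a 60 min room-temperature kinase reaction. PI5P4Kalpha and substrate in HEPES pH 7.4 buffer with EGTA, 0.1% CHAPS and 5% DMSO; ATP at 5 microM final.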
FEN1 inhibitor = human FEN1 inhibition | Recombinant FEN1 flap cleavage, fluorescence, 15 min | Potency, µM (top dose mostly 114 µM), inactives show top-dose activity change, negative = inhibition, most hits filed as inhibitors | 0.35% of 390,000 active; further: potency means the concentration at half of the fitted maximal effect; nearly all actives have a fitted effect of over 65% in size
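Read-out was taken twice, immediately and after 15 min, following addition of 50 nM substrate to 10 nM FEN1 that had sat with test compound for 15 min at room temperature. Curves came from a four-parameter Hill model.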
BLM helicase inh = blocks DNA unwinding by human BLM helicase | P54132 | recombinant BLM DNA unwinding, fluorescence dequenching | Potency, µM (titrated, usually from 56.1 µM), inactives show at the highest dose activity change, negative = inhibition, most hits filed as inhibitors | 0.2% of 350,000 active | AID 2528;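 further: potency means the concentration at half of the fitted maximal effect; plate controls were vehicle for no effect and no enzyme for full effect; nearly all actives have a fitted effect of over 35% in size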
Active calls of the source: *; [ ] = another dose, or the depositor's remark. This is a sample that favours compounds with a hit; in the whole collection about 1.5% have one here. Unless noted, the call rests on the fitted dose curve; in most records, active means well fitted curve in the direction sought with a large enough effect; inconclusive means small, poorly fitted or top-dose-only effect, or another doubt; inactive means no such curve, though single readings can be large; an effect the other way counts as inactive or inconclusive. Unless noted, on the % scale 0 is the no-effect control and ±100 the full control effect.

For COc1ccc2cnnc(SCC(=O)Nc3ccc(C(=O)O)cc3)c2c1OC the results were WRN inhibitor -26%, RECQ1 helicase -5%, APE1 inh 13%, PI5P4K alpha inh -66*, FEN1 inhibitor -17% and BLM helicase inh 2%.
For CC(=O)O[C@@H]1CC2CCC1(C)C2(C)C (some centres not stated) the results were APE1 inh 0%.
CC(C)(C)C(=O)OCC(=O)[C@H]1CC[C@H]2[C@@H]3CCC4=CC(=O)CC[C@]4(C)[C@H]3CC[C@]12C was read as APE1 inh 11%.
Screening CCc1ccc(-n2nc(C)c3c(C(=O)Nc4ccc(Cl)cc4)cc(C)nc32)cc1 returned FEN1 inhibitor -20% and BLM helicase inh 1%.
Screening c1coc(-c2nnc(-c3ccco3)nn2)c1 returned WRN inhibitor 20µM*, APE1 inh inconclusive, PI5P4K alpha inh -79*, FEN1 inhibitor 45µM* and BLM helicase inh -21%.
C=CCn1c(SCC(C)=O)nc2scc(-c3ccco3)c2c1=O was read as WRN inhibitor inconclusive, APE1 inh -32%, PI5P4K alpha inh -55*, FEN1 inhibitor inconclusive and BLM helicase inh inconclusive.
`CN(Cc1ccccc1)c1ccc2cc(S(=O)(=O)N3CCCCC3)ccc2n1` gave FEN1 inhibitor -9% and BLM helicase inh -6%.
`Cc1ccc(NC(=O)Cc2ccc(Cl)cc2)cc1S(=O)(=O)N1CCCCCC1` gave WRN inhibitor -12%, APE1 inh -8%, PI5P4K alpha inh 7 and FEN1 inhibitor -13%.
`Oc1c(Br)cc(Br)c(/C=N/n2c(-c3ccccc3)n[nH]c2=S)c1Br` gave WRN inhibitor inconclusive, APE1 inh -10%, PI5P4K alpha inh -86*, FEN1 inhibitor inconclusive and BLM helicase inh -13%.
CCOc1cc2c(c3c1C(c1ccccc1)N(S(=O)(=O)c1ccc(C)cc1)C3)C(=O)C=CC2=O (configuration not stated) was read as WRN inhibitor -6% and PI5P4K alpha inh -85*.
For COc1ccc2c(c1)OC[C@H]1c3cc4c(cc3O[C@@H]21)OCO4 the results were RECQ1 helicase -1%, APE1 inh -10% and BLM helicase inh -6%.
CC(=O)C1=C(C)NC(SCC(=O)c2ccc(F)cc2)=C(C#N)C1CC(C)C (configuration not stated) was read as WRN inhibitor -20%, RECQ1 helicase 6%, APE1 inh 3%, PI5P4K alpha inh -57*, FEN1 inhibitor -11% and BLM helicase inh 5%.
For N[C@H](C(=O)O)C1[C@H](C(=O)O)[C@H]1C(=O)O (some centres not stated) the results were RECQ1 helicase 1%, APE1 inh 0% and BLM helicase inh -1%.
CN1/C(=C\P(=O)(N(C)C)N(C)C)C(C)(C)c2ccccc21 was read as WRN inhibitor 50µM*, RECQ1 helicase inconclusive, APE1 inh -5%, FEN1 inhibitor -17% and BLM helicase inh -8%.
C#CCOCCOCCOCCNc1nc(N2CCN(C(=O)CCCCCCCCCCNC(=O)[C@H](CCCCN)n3cc(CCO)nn3)CC2)nc(N2CCN(C(=O)CCCCCCCCCCNC(=O)[C@H](CCCCN)n3cc(CCCC(=O)O)nn3)CC2)n1 was read as WRN inhibitor 21%, APE1 inh 30%, PI5P4K alpha inh inconclusive and FEN1 inhibitor -3%.
For COc1ccccc1C(=O)NCC(c1ccc(N(C)C)cc1)N1CCc2ccccc21 (configuration not stated) the results were FEN1 inhibitor 15% and BLM helicase inh -9%.
C=CCNc1nc(N)c([N+](=O)[O-])c(Nc2ccccc2OC)n1 was read as WRN inhibitor -6%, APE1 inh 3%, PI5P4K alpha inh -7, FEN1 inhibitor -16% and BLM helicase inh -4%.
CC(C)NC(=O)CC(=O)N/N=C/c1cccs1 was read as WRN inhibitor -4%, RECQ1 helicase -7%, APE1 inh 5%, PI5P4K alpha inh -6, FEN1 inhibitor -3% and BLM helicase inh 18µM*.
For Cc1ccc(CNC(=O)c2nc(-c3ccc(Cl)cc3)n3c2CCCCC3)cc1 the results were FEN1 inhibitor -21% and BLM helicase inh -11%.
`CCCCN1C(=O)C(NC(C)=O)c2cc(Br)ccc21` (configuration not stated) gave WRN inhibitor -3%, RECQ1 helicase -5%, APE1 inh 0%, PI5P4K alpha inh -3, FEN1 inhibitor -15% and BLM helicase inh 0%.

Source: PubChem (National Center for Advancing Translational Sciences (NCATS))
